The full ranking holds about 25,000 sequences; the median of “ln(normalized median fluorescence intensity)” is about 9.3, and the highest 2% start at about 10. The sample holds the highest values, similar sequences and a random draw of the others, so the mix is not that of the screen.

This assay concerns PF3D7_0420300 AP2 domain 1 (GST-tagged). Put plainly: gcPBM binding intensity (ln(normalized median fluorescence intensity)); higher = stronger DNA binding. The method, boiled down: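 The highest Masliner-normalised natural-log median intensity across replicate spots of either probe orientation is reported as binding intensity. GST-tagged P. falciparum DNA-binding domains expressed in E. coli were applied for 1 h to an Agilent 4 × 180k array of primer-extended double-stranded 36-bp intergenic genomic probes plus negative controls, and bound protein was detected with Alexa488 anti-GST antibody and scanned at 488 nm.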
Regarding “AAAAAAAAAAAAAACACACACACACGCAGATATATA [CACACA_site6672]”, the “gcPBM binding intensity (ln)” value stood at 10.1.
Under “TATTAATACGGACACACACACACACTAGATAAAATA [CACACA_site4295]” stands 10.2; under “AATGGCAAAATAGGCACACACACATATACAGATATA [CACACA_site4726]”, 10.1; under “CGCACACGCAGACACACACACACATATAAATAAATA [CACACA_site7101]”, 9.86.
As to “TATAAATAAATAAACACACACAAATAAAATAAAAAA [CACACA_site7623]”, the “gcPBM binding intensity (ln)” value amounted to 10.1.
The value for “ATATATCTGTATGGCACACACGGATAAATATATATA [CACACA_site4668]” was 9.52; that for “AAATACTGATTTGGTTGTACATGTGCACTATATAAC [XGTACX_site3795]” was 9.35; that for “TTAAGATAGCAAATATGTACACATTTGTAAAATAAA [XGTACX_site4837]” was 9.25.
The value for “TACCTATACAGACACACACACACACGCCCACAAAAA [CACACA_site6375]” was 10.3; that for “TCTCATAGTAGACACACACACACACGCACATATATA [CACACA_site6916]” was 10.4; that for “ATTAAAAGGGGGTTTACATGTGTGTGTGTAATATGG [TGCATGCA_negctrl_site293]” was 10.2.
Under “TAAAAATTGAAGCACACACACAAAAGAAATACAATA [CACACA_site1113]” stands 10.2; under “TGATGATATAAAAACACACACATATAATATAATACT [CACACA_site1208]”, 10.
With “AAAAAAAAAAAAAAAAAAAAATTTCAATTATATTGA [GTGCAC_negctrl_site642]”, the “gcPBM binding intensity (ln)” value is 8.91.
The value for “AAAAAAAAAAAACACACACACACACCCACAAAATAT [CACACA_site1447]” was 10.2; that for “AATATAAACACAAACACACACATATATATATATATA [CACACA_site4307]” was 9.68; that for “ATATCGGGTGCATTAACACACATTTATTTGAATAAA [CACACA_site2350]” was 9.24.
Under “TTATTTTTTAAAAGTAGTACAAATTTTTATAGAAAA [XGTACX_site7407]” stands 8.46.
Take “GTTATAGAAGCATTCACACACACACCCACATACACA [CACACA_site1465]”: the “gcPBM binding intensity (ln)” value turned out to be 10.1.
Under “ATAAAACAAAAACACACACACATACACAAAAAAAAA [CACACA_site3848]” stands 10.2; under “TATTTTATTTCAAATCTTAATAATTGTAATTCTTCA [XGTACX_negctrl_site442]”, 8.91.
Under “TATTATTCTACTATTATATTCTATATTATTTATAGT [CACACA_negctrl_site499]” stands 9.37.
“AAAAAATCAAAACACACACACACACCCAAAAAAAAA [CACACA_site1444]”: the “gcPBM binding intensity (ln)” value stood at 10.1.
The value for “ATATCTTATGTTATCACACACACACGCACAAAACAG [CACACA_site6800]” was 10.2; that for “ATATGACTGTTCATTTGTACGTATAATTATATACGT [XGTACX_site3372]” was 9.33.
Under “AGATATTTATTGAGTGCATGTTATAAAGGGAAAAAA [TGCATGCA_site88]” stands 9.32; under “CGTGGGAGCAGACACACACACACACCCATATATATA [CACACA_site334]”, 10.1; under “TTACATTATATACATACACACCCACCCACAAAAAAA [CACACA_site8187]”, 10.1.
The value for “AAAAAAAAAAGACACACACACAAAAAAAGATATATA [CACACA_site6645]” was 10.2; that for “TACATACATACATACACACACACATATATATACATA [CACACA_site853]” was 10.1.
Take “TACATACATAAACACACACACACATATATATATATA [CACACA_site8953]”: the “gcPBM binding intensity (ln)” value amounted to 10.1.
For “CATATCATTGATTATAGTACACATACCATTTTTTAT [XGTACX_site6572]”, the “gcPBM binding intensity (ln)” value came out at 9.45.
Under “AGTATAAATATATTATGTACATATATATTATACTTA [XGTACX_site2623]” stands 9.09; under “TAAAAATATAGGTATACACACATATAAATATAAATA [CACACA_site7785]”, 9.64; under “TTTTATATATTATATACACACATATATATATATATA [CACACA_site2999]”, 9.29.
In the case of “AATAAAGCAATAAATACACACATATTTATATTTATA [CACACA_site7390]”, the “gcPBM binding intensity (ln)” value was determined as 9.56.
Under AAAATTATTTAGTAAGTGCAAAAAAAAAAAAAAAAA stands 8.78; under “AAAAAAAGTTATATTACACACTTTATTCGTTAACTT [CACACA_site3013]”, 9.47; under “GCCTATATGTTTAGTTGTACTCCTAATATTATTTGT [XGTACX_site6060]”, 9.75.
Under “TTTTTTTATAAAAATGAACACACACCGATATATATA [CACACA_site9161]” stands 9.63; under “TATCTTATGTCTGAAAGTACAAATTTTTTTCTACTT [XGTACX_site2208]”, 9.09; under “TATACACCCGGACACACACACATATATATATATATA [CACACA_site5030]”, 9.94.
The value for “TGAATTCGTCAAAAGCGTACATATAATATCTTCTTG [XGTACX_site8842]” was 9.19; that for “ATTATAAATATATTTTGTACTTAAAAGGAAAAAAAA [XGTACX_site55]” was 9.02.
Consider “AAAAAAAAAAGACACACACACACACTAATACATACA [CACACA_site6473]”, for which the “gcPBM binding intensity (ln)” value came out at 10.2.
In the case of “TAATTATGCAGACACACACACACACGCAACTAAAAA [CACACA_site7253]”, the “gcPBM binding intensity (ln)” value was determined as 10.1.
With “AGCAAATACAAACACACACACACATATACATATATA [CACACA_site3497]”, the “gcPBM binding intensity (ln)” value turned out to be 10.2.
Under “AGAAGCATACATCAAGCACACACACCCACACCCACA [CACACA_site8014]” stands 9.99; under “AATACATATAAAAGTACACACACACCCATATATATA [CACACA_site8220]”, 10.2.
Under “TGCAAGGAACAACACACACACACATAAATGTATATA [CACACA_site8149]” stands 10.2; under “CAAAATAATATATATACACACACACCGATATATATA [CACACA_site8082]”, 10.2.
Under “TATACACGCGGACACACACACACACGCAAAAAAAAA [CACACA_site6377]” stands 10.1; under “AACATTATAGGACACACACACACATATATATATATA [CACACA_site4721]”, 10.2.
On to “TTAATATATTAAATCTTACACACTAAAAAATATGTA [CACACA_site307]”, for which the “gcPBM binding intensity (ln)” value came out at 9.16.
Take ATTACATTAATAAGAGTGCATTATATAAGTTTTATG: the “gcPBM binding intensity (ln)” value was 9.2.
As for “TTTTTTATTTTAATGTATTATTTTTATGTAATATAT [GTGCAC_negctrl_site391]”, the “gcPBM binding intensity (ln)” value turned out to be 9.23.
The value for “AAATAACACTAATGATGTACTCAACTATTTATAATT [XGTACX_site8183]” was 9.47; that for “GAAAAGAAAAATAAACGTACATAAATATTAACATTA [XGTACX_site8213]” was 9.2.

Values taken from the supplement of paper PMC11417369.
